Data as given in ChEMBL document CHEMBL3988442, “University of Dundee, Small-Polar-MMV Screening Library” (2021).
For some of these results: Results with a measured potency or affinity are listed apart.

Key:
Design in all cases: scale not given: direction of the effect not stated beside the values
[1] = target: Protein translocase subunit SecA (Escherichia coli (strain K12)) (UniProt P10408); test: Assay to Identify E. coli SecA ATPase Inhibitors; assay type: functional; conditions: 30 µM
[2] = target: T1, Ubiquitin-activating enzyme e1, putative (Leishmania donovani (strain BPK282A1)) (UniProt E9BSI1); test: Leishmania donovani Ubiquitin Activating Enzyme (LdE1); assay type: functional; conditions: 30 µM
T1 sequence (whole entry): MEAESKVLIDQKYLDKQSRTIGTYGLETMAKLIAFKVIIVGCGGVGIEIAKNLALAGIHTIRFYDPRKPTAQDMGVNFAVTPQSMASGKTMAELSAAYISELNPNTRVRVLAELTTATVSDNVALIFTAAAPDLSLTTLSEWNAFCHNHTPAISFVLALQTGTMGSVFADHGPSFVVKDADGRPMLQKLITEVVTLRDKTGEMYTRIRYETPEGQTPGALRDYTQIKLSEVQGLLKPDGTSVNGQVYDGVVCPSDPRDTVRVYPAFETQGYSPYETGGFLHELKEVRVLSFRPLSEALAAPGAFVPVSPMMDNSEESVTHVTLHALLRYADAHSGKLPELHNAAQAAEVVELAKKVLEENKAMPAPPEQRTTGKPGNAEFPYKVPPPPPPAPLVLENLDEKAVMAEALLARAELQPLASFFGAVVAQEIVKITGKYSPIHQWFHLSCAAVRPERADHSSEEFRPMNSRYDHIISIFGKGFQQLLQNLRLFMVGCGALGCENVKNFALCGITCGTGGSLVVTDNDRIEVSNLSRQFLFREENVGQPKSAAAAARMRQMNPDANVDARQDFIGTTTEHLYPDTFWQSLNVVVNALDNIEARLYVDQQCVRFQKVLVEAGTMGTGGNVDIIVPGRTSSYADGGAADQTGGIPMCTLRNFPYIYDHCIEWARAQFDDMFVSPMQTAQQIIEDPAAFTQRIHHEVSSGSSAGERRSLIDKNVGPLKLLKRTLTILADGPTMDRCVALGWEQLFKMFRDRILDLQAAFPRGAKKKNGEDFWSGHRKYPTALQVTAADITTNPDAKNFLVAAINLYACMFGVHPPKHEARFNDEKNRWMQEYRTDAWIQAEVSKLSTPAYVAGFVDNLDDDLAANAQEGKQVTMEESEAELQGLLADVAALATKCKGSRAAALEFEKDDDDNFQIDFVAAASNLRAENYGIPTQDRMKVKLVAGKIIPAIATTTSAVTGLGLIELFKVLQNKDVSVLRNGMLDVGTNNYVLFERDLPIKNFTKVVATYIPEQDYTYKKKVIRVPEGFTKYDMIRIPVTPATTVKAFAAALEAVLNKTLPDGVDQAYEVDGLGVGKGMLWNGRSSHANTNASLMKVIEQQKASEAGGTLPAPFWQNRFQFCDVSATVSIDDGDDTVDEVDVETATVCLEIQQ

[3] = target: AMP-activated protein kinase, AMPK (Homo sapiens) (UniProt P54646+O43741+P54619+Q9UGJ0+Q9Y478+Q13131+Q9UGI9); test: AMP-dependent Kinase enzyme assay. An in vitro enzyme assay that detects ADP turnover that is directly proportional to AMPK activity. This uses naive AMPK that is activated during the assay with MK-8722; assay type: functional; conditions: 30 µM
[4] = target: Sialic acid-binding Ig-like lectin 9 (Homo sapiens) (UniProt Q9Y336); test: Hs-Siglec9 ALPHAscreen SOP 20170721; conditions: 10 µM
Trypanosoma cruzi = test: Trypanosoma cruzi phosphomannomutase and mannose-1-phosphate guanylyltransferase assay; assay type: functional; conditions: 10 µM
[5] = target: T2, Arginase-2, mitochondrial (Homo sapiens) (UniProt P78540); test: in vitro enzyme assay to detect the production of urea directly proportional to the activity of Arginase II; assay type: functional; conditions: 33.3 µM; also: in the data most compounds retested in dose-response had high values
T2 sequence (whole entry): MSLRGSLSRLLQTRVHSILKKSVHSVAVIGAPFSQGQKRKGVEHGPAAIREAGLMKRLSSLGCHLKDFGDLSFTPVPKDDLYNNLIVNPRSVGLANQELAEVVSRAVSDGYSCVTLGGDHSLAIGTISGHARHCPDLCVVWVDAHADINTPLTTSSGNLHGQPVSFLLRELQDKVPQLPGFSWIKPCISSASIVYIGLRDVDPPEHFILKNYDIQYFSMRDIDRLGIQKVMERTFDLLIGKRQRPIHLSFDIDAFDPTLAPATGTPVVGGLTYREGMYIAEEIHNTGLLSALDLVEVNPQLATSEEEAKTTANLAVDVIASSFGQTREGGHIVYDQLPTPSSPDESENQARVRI

[6] = target: T3, Proteasome subunit beta (Trypanosoma cruzi) (UniProt O96673); test: Trypanosoma cruzi proteasome chymotrypsin-like activity (TcProtChymo) assay.; also: in the data most compounds retested in dose-response had high values; assay type: functional; conditions: 9.37 µM
T3 sequence (whole entry): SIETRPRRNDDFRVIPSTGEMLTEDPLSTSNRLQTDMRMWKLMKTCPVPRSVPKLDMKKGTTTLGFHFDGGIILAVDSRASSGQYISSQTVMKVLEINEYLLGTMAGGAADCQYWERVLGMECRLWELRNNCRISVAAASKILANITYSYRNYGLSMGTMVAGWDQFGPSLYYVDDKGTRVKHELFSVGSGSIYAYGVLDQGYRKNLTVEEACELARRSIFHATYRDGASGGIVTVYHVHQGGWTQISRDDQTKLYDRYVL

Homo sapiens = species: Homo sapiens; test: To identify inhibition of the IFN signalling (Jak-Stat) pathway via expression of an eGFP reporter gene under the control of an IFN-stimulated response element (ISRE) containing MxA promoter.; assay type: functional; conditions: 30 µM
[7] = target: T4, Tyrosyl-tRNA synthetase, putative (Trypanosoma cruzi (strain CL Brener)) (UniProt Q4DSP6); test: Trypanosoma cruzi tyrosyl tRNA synthetase (TcYRS) _High Tyrosine SOP; assay type: functional; conditions: 30 µM; also: in the data most compounds retested in dose-response had high values
T4 sequence (whole entry): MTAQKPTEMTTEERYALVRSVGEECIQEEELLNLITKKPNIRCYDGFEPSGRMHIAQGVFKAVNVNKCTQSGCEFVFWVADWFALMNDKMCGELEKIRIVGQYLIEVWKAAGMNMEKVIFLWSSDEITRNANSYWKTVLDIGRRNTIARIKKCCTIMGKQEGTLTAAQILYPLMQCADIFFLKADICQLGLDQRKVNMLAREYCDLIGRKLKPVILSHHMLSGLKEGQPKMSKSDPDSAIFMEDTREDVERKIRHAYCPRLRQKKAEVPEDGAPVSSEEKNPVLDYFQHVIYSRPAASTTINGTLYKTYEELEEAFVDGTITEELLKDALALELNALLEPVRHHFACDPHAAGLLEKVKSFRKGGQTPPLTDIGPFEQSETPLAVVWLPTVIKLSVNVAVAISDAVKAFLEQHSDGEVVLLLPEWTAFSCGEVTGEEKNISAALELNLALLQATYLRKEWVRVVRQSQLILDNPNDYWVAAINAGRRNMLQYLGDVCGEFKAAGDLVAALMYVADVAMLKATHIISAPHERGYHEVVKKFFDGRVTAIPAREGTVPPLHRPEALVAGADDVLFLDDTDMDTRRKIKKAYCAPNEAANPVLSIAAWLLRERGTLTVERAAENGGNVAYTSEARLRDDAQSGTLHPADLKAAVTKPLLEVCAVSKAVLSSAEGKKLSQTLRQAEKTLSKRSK

[8] = target: T4, Tyrosyl-tRNA synthetase, putative (Trypanosoma cruzi (strain CL Brener)); test: Trypanosoma cruzi tyrosyl tRNA synthetase (TcYRS) SOP; assay type: functional; conditions: 30 µM
[9] = target: Chromo domain-containing protein 1 (Saccharomyces cerevisiae (strain ATCC 204508 / S288c) (Baker's yeast)) (UniProt P32657); test: ScCHD-1 Enzyme Inhibition Assay; assay type: functional; conditions: 30 µM; also: in the data most compounds retested in dose-response had high values
Sequence of Chromo domain-containing protein 1 (Saccharomyces cerevisiae (strain ATCC 204508 / S288c) (Baker's yeast)) (P32657 whole entry, the tested form may be a part): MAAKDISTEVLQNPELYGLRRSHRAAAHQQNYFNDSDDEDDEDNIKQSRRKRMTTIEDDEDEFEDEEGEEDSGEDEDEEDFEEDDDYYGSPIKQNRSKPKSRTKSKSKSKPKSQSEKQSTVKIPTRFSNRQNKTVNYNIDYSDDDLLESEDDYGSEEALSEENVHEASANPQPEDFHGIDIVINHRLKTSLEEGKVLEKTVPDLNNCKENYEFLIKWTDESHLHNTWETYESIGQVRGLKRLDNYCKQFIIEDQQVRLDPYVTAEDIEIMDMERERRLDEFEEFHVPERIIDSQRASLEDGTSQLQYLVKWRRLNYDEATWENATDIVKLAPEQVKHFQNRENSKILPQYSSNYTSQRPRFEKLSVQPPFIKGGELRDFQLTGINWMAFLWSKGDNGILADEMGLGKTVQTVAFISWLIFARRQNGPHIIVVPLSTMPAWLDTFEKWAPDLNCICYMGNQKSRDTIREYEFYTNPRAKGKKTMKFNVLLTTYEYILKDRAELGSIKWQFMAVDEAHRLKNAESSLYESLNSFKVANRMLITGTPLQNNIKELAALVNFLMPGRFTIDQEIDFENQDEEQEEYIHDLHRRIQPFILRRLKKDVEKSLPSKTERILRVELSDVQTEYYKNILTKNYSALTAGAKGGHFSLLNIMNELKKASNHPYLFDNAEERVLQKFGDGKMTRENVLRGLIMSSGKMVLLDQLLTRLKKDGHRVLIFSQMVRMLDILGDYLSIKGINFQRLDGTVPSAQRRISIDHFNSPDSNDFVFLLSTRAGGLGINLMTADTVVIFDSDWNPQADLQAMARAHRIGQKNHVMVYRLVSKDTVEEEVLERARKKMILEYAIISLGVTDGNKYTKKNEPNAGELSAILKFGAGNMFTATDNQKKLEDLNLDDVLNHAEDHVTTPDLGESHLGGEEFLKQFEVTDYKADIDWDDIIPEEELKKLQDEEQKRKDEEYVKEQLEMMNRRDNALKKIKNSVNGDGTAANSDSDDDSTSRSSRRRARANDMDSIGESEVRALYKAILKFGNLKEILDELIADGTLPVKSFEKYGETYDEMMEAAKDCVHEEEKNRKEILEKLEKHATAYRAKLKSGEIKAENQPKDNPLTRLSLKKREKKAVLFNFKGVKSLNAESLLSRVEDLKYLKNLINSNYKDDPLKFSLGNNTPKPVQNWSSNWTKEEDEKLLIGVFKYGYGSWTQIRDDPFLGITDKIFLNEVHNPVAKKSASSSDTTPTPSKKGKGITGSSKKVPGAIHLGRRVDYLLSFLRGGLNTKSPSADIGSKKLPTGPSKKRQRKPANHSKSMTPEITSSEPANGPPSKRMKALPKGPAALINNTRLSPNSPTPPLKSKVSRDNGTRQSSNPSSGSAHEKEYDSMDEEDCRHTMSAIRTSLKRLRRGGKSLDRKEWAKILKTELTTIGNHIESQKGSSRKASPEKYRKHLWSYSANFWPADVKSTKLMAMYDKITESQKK

Sequence of Sialic acid-binding Ig-like lectin 9 (Homo sapiens) (Q9Y336 whole entry): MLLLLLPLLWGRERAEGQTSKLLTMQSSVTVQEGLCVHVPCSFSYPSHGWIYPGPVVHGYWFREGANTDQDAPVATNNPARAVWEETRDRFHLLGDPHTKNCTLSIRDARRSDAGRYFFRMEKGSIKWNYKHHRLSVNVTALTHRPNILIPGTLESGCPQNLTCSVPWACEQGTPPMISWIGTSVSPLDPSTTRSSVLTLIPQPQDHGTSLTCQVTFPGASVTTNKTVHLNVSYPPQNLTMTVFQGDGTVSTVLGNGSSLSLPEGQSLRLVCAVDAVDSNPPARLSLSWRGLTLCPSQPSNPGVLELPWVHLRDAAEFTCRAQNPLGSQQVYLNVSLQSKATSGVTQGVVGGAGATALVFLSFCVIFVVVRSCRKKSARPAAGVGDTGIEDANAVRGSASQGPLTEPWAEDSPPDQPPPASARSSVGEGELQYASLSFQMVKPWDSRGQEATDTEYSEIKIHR
Sequence of Protein translocase subunit SecA (Escherichia coli (strain K12)) (P10408 whole entry): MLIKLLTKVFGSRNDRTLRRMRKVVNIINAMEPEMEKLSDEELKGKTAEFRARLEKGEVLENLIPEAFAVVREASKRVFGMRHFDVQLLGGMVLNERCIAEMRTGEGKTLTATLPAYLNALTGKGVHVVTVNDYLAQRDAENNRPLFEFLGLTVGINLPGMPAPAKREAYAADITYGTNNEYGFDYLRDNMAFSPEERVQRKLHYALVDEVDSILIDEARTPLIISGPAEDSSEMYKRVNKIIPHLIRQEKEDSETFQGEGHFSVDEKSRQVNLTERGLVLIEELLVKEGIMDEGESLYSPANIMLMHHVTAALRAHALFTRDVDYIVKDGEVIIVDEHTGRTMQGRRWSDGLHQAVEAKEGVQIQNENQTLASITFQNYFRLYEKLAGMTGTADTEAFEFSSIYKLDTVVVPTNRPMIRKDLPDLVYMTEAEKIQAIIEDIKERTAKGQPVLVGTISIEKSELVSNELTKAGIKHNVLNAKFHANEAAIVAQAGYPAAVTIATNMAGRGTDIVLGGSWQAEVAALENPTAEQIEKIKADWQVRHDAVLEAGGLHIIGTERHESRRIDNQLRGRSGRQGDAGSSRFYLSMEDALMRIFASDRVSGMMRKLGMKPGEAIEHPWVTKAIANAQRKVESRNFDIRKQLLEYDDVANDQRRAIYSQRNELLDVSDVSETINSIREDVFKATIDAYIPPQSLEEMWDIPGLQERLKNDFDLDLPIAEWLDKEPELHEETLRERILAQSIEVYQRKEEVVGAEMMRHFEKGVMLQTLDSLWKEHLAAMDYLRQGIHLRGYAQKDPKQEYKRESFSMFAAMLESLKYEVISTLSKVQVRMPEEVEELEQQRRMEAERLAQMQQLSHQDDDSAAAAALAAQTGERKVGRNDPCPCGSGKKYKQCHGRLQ

SMILES | Percent Effect [1] | Percent Effect [2] | Percent Effect [3] | Percent Effect [4] | Percent Effect (Trypanosoma cruzi) | Percent Effect [5] | Percent Effect [6] | Percent Effect (Homo sapiens) | Percent Effect [7] | Percent Effect [8] | Percent Effect [9]
N#Cc1ccc(CNC(=O)NC2CCN(CC(F)F)CC2)cc1 | -5.31% | 2.7% | 0.0143% | 20.2% | 10.8% | -2.23% | 12.3% | 8.62% | 4.3% | 16.1% | -4.65%
Cn1ncc2c(=O)[nH]c(N3CCN(C(=O)c4ccsc4)CC3)nc21 | -5.57% | 2.7% | 2.37% | -0.0131% | -6.32% | 17.2% | 3.24% | 25% | -1.48% | -11.1% | 1.01%
O=C(CCc1cscn1)NS(=O)(=O)c1ccc2c(c1)CCC2 | -5.7% | 15.3% | -13.9% | 36.9% | 7.29% | 22.5% | 3.33% | 5.07% | 3.16% | 15.4% | -4.74%
O=C(C1CC(=O)N(C2CCCC2)C1)N1CCN(CCn2cccc2)CC1 (stereo unspecified) | -3.53% | 13.3% | -5.45% | 19.8% | 2.82% | 13.5% | 16.9% | 23% | 3.83% | 13.6% | -7.64%
CC(C)OCC(=O)N1CCCN(Cc2ccc(C#N)cc2)CC1 | -2.63% | 13.2% | 4.09% | 11.3% | 0.94% | 2.68% | 10.2% | -2.84% | 8.33% | 17.1% | -8.3%
Cc1noc2nc(C3CCN(CC4=CCCOC4)CC3)cc(C(F)F)c12 | -1.97% | 6.76% | 13.4% | 0.663% | -3.56% | -3.02% | 3.28% | 2.72% | 7.53% | 11.7% | -11.7%
CN(C)C(=O)[C@H]1C[C@@H]2CN(S(=O)(=O)Cc3ccccc3)C[C@H]1O2 | -2.48% | 13.3% | 5.4% | -3.98% | -1.38% | 3.96% | 7.49% | -3.98% | 5.32% | 11.5% | -6.01%
Cc1cccc(C(=O)N2C[C@@H]3OCCN(c4ncccn4)[C@@H]3C2)n1 | -4.13% | 5.33% | -3.52% | 4.37% | -2.7% | -8.78% | 7.35% | -6.79% | 5.21% | 0% | 0.315%
O=C1OCCN1CCc1nc(-c2cc3c4c(c2)CC(=O)N4CCC3)cs1 | -8.45% | 0% | 4.43% | -2.26% | -7.87% | -0.712% | 9.97% | 47.2% | 0.971% | 0% | -5.4%
O=C(c1ccsc1)N1CC[C@H]2C[C@@H](c3nnc(C4CC4)o3)O[C@@H]2C1 | -1.93% | 7.79% | 1.35% | -4.04% | -1.08% | 12.3% | 19.5% | -4.29% | 2.12% | 11.5% | -7.52%
CNS(=O)(=O)c1cccc(CNc2cc(C(F)(F)F)ccn2)c1 | -7.14% | 5.41% | 12.6% | -1.96% | -6.13% | 5.21% | 0.54% | 38.2% | 4.43% | 3.7% | -1.45%
